# Test results taken from publication PMC7862700, “An all-to-all approach to the identification of sequence-specific readers for epigenetic DNA modifications on cytosine”.
# Columns and labels:
# Assay in all cases: DAPPL (digital affinity profiling via proximity ligation, sequencing); 10 mM Tris-HCl pH 7.5, 50 mM NaCl, 1 mM DTT, 4% glycerol, room temperature, 30 min; GST-TFs on glutathione beads, 16-mer random dsDNA library, 0.1% formaldehyde crosslink after washing; high values mean tight binding
# [1] = target: T1, FLI1 (Homo sapiens, UniProt Q01543 1-452); details: protein: recombinant; tags: N-terminal GST; dsDNA, one strand shown
# T1 sequence: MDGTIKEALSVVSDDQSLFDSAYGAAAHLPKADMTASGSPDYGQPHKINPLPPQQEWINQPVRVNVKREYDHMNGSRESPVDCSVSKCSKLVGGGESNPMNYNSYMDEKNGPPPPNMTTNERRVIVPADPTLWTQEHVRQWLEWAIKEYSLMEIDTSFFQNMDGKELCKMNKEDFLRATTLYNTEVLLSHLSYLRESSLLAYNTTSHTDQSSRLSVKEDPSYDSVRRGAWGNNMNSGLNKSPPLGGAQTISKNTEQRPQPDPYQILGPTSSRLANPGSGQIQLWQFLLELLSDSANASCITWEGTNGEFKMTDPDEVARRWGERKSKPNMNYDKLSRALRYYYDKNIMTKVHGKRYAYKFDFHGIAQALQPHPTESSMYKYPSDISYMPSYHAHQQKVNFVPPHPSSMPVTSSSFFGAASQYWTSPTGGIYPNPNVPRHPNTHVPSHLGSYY
# How it was run: (§1)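 A tag-only sample was pooled with DNA-barcoded human transcription factors that had been expressed in yeast as GST fusions and captured on glutathione beads. The pools were incubated for 30 min at room temperature with 200 nmole of a random double-stranded 16-mer DNA library in Tris/NaCl/DTT/glycerol buffer, then washed, crosslinked with 0.1% formaldehyde, proximity-ligated (BsaI/T4 ligase, 1 h, 37 °C), PCR-amplified and sequenced on an Illumina NextSeq500. Binding signal is each hexamer's read frequency for a factor divided by its frequency for the tag-only sample.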
# [2] = target: T2, ELK1 (Homo sapiens, UniProt P19419 1-428); details: protein: recombinant; tags: N-terminal GST; dsDNA, one strand shown
# T2 sequence: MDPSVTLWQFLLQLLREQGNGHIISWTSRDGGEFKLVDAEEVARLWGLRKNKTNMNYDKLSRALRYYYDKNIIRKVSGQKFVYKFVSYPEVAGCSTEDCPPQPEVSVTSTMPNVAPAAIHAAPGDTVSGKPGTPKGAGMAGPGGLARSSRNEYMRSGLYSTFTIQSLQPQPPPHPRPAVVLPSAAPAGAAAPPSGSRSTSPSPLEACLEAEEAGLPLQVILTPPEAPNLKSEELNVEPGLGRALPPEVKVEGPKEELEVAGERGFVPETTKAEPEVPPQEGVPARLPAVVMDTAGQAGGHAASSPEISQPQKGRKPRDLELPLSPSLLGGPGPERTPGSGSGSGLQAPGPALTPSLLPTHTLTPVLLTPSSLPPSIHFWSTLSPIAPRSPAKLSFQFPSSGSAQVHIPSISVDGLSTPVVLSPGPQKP
# How it was run: as §1
# [3] = target: T3, GABPA (Homo sapiens, UniProt Q06546 1-454); details: protein: recombinant; tags: N-terminal GST; dsDNA, one strand shown
# T3 sequence: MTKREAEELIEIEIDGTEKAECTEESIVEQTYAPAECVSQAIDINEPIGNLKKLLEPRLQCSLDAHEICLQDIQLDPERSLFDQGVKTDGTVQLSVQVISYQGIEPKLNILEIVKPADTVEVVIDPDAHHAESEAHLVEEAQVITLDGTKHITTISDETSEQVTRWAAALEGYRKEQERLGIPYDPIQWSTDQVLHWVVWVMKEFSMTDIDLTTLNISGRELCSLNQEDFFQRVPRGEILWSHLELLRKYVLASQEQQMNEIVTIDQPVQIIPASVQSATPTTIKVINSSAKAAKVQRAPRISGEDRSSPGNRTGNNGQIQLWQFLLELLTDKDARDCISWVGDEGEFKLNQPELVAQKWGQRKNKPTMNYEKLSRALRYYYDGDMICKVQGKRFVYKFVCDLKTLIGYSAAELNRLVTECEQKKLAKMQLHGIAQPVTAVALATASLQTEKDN
# How it was run: as §1
# [4] = target: T4, ERG (Homo sapiens, UniProt P11308 1-479); details: protein: recombinant; tags: N-terminal GST; dsDNA, one strand shown
# T4 sequence: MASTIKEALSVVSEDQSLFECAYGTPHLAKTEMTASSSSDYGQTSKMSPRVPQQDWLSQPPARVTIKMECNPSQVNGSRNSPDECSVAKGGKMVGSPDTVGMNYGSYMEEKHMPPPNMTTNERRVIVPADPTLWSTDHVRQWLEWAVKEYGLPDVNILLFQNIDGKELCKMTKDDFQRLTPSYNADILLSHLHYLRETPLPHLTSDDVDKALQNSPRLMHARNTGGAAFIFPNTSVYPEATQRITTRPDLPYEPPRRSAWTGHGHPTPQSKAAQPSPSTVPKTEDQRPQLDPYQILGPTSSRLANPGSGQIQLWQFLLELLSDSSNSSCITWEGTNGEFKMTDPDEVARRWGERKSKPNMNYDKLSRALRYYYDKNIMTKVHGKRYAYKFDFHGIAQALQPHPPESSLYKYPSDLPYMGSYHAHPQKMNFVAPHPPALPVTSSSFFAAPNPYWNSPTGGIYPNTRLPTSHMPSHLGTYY
# How it was run: as §1
# [5] = target: ELF1 (Homo sapiens, UniProt P32519 1-619); details: protein: recombinant; tags: N-terminal GST; dsDNA, one strand shown
# ELF1, sequence (P32519 whole entry): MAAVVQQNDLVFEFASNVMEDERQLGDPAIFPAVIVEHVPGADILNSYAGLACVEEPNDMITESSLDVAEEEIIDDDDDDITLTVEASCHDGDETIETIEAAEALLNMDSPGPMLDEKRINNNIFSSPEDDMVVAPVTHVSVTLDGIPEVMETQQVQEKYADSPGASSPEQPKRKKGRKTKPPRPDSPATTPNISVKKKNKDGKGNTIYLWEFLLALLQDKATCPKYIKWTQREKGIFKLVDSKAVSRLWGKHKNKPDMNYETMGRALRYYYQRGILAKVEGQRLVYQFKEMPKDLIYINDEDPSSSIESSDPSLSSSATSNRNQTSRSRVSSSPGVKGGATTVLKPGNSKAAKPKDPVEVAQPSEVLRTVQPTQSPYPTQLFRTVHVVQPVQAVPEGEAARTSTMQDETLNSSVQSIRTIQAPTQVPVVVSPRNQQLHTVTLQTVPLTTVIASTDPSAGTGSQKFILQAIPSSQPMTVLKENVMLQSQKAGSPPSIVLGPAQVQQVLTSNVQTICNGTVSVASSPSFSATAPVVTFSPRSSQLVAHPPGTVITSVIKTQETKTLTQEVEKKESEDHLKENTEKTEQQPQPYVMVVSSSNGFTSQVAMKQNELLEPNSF
# How it was run: as §1
# [6] = target: T5, EHF (Homo sapiens, UniProt Q9NZC4 1-300); details: protein: recombinant; tags: N-terminal GST; dsDNA, one strand shown
# T5 sequence: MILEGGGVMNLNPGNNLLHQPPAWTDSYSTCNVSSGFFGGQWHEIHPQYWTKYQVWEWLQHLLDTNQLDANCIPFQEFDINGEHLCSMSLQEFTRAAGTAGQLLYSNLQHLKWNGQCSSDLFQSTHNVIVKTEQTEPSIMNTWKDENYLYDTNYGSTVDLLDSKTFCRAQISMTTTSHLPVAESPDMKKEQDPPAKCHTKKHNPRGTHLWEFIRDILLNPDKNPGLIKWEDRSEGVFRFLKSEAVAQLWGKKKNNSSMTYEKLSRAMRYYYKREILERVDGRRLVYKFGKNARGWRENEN
# How it was run: as §1
# [7] = target: SPI1 (Homo sapiens, UniProt P17947 1-270); details: protein: recombinant; tags: N-terminal GST; dsDNA, one strand shown
# How it was run: as §1
# [8] = target: SPIB (Homo sapiens, UniProt Q01892 1-262); details: protein: recombinant; tags: N-terminal GST; dsDNA, one strand shown
# SPIB, sequence (Q01892 whole entry): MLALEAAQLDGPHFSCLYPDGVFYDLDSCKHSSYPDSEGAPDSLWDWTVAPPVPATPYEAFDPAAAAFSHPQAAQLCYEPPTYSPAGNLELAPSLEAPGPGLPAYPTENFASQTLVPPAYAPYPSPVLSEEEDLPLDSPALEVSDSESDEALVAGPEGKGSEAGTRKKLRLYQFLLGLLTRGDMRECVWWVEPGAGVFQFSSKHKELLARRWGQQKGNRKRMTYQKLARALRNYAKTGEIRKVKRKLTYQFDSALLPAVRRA
# How it was run: as §1
# [9] = target: T6, ELK3 (Homo sapiens, UniProt P41970 1-407); details: protein: recombinant; tags: N-terminal GST; dsDNA, one strand shown
# T6 sequence: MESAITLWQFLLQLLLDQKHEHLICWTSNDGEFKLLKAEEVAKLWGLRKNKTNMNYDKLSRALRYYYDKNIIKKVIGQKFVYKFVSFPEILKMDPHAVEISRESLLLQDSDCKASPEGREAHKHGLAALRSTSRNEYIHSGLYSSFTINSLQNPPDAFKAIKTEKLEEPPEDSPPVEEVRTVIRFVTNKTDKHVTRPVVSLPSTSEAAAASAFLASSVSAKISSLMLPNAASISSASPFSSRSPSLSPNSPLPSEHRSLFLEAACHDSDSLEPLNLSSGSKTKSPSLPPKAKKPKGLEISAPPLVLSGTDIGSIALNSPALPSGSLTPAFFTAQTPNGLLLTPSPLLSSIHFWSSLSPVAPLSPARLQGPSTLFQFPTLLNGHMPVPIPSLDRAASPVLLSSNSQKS
# How it was run: as §1
# [10] = target: T7, FEV (Homo sapiens, UniProt Q99581 1-238); details: protein: recombinant; tags: N-terminal GST; dsDNA, one strand shown
# T7 sequence: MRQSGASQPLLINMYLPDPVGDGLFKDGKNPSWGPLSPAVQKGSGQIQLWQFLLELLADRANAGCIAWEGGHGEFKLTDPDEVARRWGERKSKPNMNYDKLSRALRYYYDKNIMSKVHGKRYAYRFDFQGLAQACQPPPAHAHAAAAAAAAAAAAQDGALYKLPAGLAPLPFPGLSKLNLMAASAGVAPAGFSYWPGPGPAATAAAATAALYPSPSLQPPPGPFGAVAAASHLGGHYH
# How it was run: as §1
# [11] = target: ETV5 (Homo sapiens, UniProt P41161 1-510); details: protein: recombinant; tags: N-terminal GST; dsDNA, one strand shown
# ETV5, sequence (P41161 whole entry): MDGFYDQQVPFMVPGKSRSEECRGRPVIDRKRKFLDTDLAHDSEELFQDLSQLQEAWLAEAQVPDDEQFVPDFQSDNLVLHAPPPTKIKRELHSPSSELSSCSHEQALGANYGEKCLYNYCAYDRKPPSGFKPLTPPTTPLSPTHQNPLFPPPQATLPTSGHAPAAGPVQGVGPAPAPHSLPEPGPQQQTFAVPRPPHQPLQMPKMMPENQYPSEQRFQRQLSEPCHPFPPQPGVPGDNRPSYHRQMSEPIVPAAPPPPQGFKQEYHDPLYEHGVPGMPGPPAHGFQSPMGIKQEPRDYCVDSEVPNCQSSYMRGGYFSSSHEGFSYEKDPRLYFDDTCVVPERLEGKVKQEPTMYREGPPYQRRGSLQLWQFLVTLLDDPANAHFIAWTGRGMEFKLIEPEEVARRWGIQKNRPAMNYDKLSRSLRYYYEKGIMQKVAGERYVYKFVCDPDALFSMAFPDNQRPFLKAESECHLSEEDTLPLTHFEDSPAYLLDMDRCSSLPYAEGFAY
# How it was run: as §1
# [12] = target: HSF1 (Homo sapiens, UniProt Q00613 1-529); details: protein: recombinant; tags: N-terminal GST; chain copies: 3; dsDNA, one strand shown
# HSF1, sequence (Q00613 whole entry): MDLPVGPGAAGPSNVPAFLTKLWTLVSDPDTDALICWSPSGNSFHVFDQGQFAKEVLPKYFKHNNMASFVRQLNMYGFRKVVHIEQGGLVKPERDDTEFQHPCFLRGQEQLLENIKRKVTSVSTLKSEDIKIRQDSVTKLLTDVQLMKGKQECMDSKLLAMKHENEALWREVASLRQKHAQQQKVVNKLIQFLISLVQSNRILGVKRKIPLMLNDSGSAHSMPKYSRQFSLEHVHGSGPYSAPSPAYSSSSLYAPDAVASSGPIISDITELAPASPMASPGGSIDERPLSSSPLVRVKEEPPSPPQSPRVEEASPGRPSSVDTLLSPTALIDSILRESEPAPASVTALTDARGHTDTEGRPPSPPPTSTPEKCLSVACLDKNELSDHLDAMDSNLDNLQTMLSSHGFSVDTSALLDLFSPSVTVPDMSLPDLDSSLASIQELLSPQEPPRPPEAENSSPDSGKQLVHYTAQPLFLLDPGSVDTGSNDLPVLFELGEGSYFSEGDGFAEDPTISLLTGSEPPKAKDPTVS
# How it was run: as §1
# [13] = target: T8, SPIC (Homo sapiens, UniProt Q8N5J4 1-248); details: protein: recombinant; tags: N-terminal GST; dsDNA, one strand shown
# T8 sequence: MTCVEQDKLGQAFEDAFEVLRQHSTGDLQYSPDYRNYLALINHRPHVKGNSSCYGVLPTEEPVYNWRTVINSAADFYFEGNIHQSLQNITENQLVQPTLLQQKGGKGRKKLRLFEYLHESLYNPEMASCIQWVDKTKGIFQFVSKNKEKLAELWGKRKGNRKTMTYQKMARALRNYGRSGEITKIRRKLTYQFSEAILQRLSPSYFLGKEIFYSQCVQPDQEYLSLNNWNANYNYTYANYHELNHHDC
# How it was run: as §1
# [14] = target: ELF4 (Homo sapiens, UniProt Q99607 1-663); details: protein: recombinant; tags: N-terminal GST; dsDNA, one strand shown
# ELF4, sequence (Q99607 whole entry): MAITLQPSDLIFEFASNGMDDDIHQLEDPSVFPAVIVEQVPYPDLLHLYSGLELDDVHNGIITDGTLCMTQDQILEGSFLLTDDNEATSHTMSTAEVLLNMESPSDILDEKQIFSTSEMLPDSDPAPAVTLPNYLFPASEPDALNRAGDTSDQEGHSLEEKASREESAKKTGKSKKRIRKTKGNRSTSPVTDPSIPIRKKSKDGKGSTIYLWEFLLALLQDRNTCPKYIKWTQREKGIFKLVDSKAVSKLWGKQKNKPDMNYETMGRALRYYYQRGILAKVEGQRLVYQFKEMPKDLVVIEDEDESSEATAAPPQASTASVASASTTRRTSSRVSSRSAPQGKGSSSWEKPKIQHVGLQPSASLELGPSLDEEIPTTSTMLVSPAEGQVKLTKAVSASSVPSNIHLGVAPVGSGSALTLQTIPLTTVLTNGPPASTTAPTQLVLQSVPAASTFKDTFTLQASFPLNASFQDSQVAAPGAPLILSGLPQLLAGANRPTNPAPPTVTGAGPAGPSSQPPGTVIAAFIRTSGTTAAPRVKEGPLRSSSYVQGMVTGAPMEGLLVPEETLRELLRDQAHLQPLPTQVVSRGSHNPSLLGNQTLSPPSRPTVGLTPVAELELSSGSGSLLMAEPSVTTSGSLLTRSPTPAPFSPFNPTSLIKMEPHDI
# How it was run: as §1
# [15] = target: T9, ELK4 (Homo sapiens, UniProt P28324-2 1-405); details: protein: recombinant; tags: N-terminal GST; dsDNA, one strand shown
# T9 sequence: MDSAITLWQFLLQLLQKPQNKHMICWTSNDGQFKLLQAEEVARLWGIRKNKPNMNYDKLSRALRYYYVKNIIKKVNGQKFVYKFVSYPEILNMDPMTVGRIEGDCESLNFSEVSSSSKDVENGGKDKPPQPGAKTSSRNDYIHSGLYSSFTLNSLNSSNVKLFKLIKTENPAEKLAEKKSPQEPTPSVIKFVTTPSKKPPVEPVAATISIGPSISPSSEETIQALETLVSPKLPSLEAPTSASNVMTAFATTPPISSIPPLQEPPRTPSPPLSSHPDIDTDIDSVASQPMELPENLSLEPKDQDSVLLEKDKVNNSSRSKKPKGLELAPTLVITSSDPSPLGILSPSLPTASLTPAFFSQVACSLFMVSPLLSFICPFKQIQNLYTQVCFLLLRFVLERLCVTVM
# How it was run: as §1
# [16] = target: T10, ETV2 (Homo sapiens, UniProt O00321 1-342); details: protein: recombinant; tags: N-terminal GST; dsDNA, one strand shown
# T10 sequence: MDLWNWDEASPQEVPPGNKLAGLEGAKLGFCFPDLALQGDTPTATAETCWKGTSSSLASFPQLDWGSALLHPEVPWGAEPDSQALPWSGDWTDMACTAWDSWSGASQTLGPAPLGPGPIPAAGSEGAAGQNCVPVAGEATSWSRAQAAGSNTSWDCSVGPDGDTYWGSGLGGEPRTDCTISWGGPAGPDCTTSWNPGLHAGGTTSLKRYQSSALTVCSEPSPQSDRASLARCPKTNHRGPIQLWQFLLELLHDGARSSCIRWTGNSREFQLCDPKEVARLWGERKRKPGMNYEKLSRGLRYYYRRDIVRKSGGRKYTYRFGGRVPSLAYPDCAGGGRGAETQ
# How it was run: as §1
# [17] = target: T11, ELF3 (Homo sapiens, UniProt P78545 1-371); details: protein: recombinant; tags: N-terminal GST; dsDNA, one strand shown
# T11 sequence: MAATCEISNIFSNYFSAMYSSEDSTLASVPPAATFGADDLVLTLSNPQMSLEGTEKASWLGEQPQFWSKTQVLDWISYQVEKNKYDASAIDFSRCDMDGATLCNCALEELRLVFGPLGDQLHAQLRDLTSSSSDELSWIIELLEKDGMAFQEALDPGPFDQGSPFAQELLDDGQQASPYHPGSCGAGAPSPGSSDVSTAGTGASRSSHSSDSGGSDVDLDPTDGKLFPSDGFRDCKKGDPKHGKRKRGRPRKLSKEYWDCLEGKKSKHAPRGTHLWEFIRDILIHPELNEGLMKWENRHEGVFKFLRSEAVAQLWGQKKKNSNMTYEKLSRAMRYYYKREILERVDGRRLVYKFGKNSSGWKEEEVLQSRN
# How it was run: as §1
# [18] = target: CRX (Homo sapiens, UniProt O43186 1-299); details: protein: recombinant; tags: N-terminal GST; dsDNA, one strand shown
# CRX, sequence (O43186 whole entry): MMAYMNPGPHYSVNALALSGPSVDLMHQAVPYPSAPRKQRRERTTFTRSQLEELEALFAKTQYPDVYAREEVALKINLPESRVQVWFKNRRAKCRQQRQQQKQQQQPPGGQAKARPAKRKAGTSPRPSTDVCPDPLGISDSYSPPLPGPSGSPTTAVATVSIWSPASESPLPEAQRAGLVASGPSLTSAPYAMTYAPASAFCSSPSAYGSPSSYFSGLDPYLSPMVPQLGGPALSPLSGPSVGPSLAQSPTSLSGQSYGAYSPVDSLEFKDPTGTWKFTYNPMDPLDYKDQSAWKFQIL
# How it was run: as §1
# [19] = target: ETV1 (Homo sapiens, UniProt P50549 1-477); details: protein: recombinant; tags: N-terminal GST; dsDNA, one strand shown
# ETV1, sequence (P50549 whole entry): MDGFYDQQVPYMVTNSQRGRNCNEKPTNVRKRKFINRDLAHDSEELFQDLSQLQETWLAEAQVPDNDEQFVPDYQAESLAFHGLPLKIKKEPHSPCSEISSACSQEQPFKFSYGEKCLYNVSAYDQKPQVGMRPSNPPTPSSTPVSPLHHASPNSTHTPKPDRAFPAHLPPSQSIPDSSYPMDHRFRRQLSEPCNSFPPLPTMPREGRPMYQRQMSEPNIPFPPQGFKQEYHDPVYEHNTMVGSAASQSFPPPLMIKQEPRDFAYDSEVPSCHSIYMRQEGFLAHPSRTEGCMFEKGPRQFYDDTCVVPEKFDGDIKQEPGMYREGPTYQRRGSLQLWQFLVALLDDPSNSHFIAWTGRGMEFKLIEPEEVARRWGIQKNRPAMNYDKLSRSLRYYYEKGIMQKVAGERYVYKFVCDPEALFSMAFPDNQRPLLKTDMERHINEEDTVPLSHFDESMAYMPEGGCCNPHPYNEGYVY
# How it was run: as §1
sequence,measurement,setting,value
ATTACG,binding signal,[1],"1.22 fold enrichment (6-mer frequency, TF over GST control)"
same,binding signal,[2],"1.13 fold enrichment (6-mer frequency, TF over GST control)"
same,binding signal,[3],"1.25 fold enrichment (6-mer frequency, TF over GST control)"
same,binding signal,[4],"1.17 fold enrichment (6-mer frequency, TF over GST control)"
same,binding signal,[5],"1.2 fold enrichment (6-mer frequency, TF over GST control)"
same,binding signal,[6],"1.12 fold enrichment (6-mer frequency, TF over GST control)"
same,binding signal,[7],"1.23 fold enrichment (6-mer frequency, TF over GST control)"
same,binding signal,[8],"1.18 fold enrichment (6-mer frequency, TF over GST control)"
same,binding signal,[9],"1.25 fold enrichment (6-mer frequency, TF over GST control)"
same,binding signal,[10],"1.16 fold enrichment (6-mer frequency, TF over GST control)"
same,binding signal,[11],"1.26 fold enrichment (6-mer frequency, TF over GST control)"
same,binding signal,[12],"1.54 fold enrichment (6-mer frequency, TF over GST control)"
same,binding signal,[13],"1.02 fold enrichment (6-mer frequency, TF over GST control)"
same,binding signal,[14],"1.14 fold enrichment (6-mer frequency, TF over GST control)"
same,binding signal,[15],"1.28 fold enrichment (6-mer frequency, TF over GST control)"
same,binding signal,[16],"1.17 fold enrichment (6-mer frequency, TF over GST control)"
same,binding signal,[17],"1.14 fold enrichment (6-mer frequency, TF over GST control)"
same,binding signal,[18],"2.19 fold enrichment (6-mer frequency, TF over GST control)"
same,binding signal,[19],"1.26 fold enrichment (6-mer frequency, TF over GST control)"
